Screening data: PubChem BioAssay, University of Kansas High Throughput Screening Laboratory
Pf apPOL block = Pf-apPOL DNA polymerase inhibition; Recombinant Pf-apPOL, molecular beacon fluorescence, 1.5 h; inhibition, % at 10 µM; 210,000 tested, 0.25% active; AID 1794808
mHTT CaM bind = inhibitors of human mutant huntingtin-calmodulin interaction | P42858 | AlphaScreen His-mHTT/GST-CaM binding, luminescence | inhibition, % at 15 µM | 190,000 tested, 3.6% active | AID 1671202;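 note: 0% = both proteins with DMSO and 100% = one protein alone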
Starred values were filed as active, the others as inactive; . = not tested or not shown. The list is not random: actives were taken first. Their share in the collection is about 3.6%. Cut-off read from the data, not from the text of the source: active = inhibition above about 50%; inactive = the rest.

SMILES | Pf apPOL block | mHTT CaM bind
CCCOc1ccc(/C=C2\C(=O)ON=C2C)cc1OC | -6 | 78*
COc1ccc(/C=C2\SC(=O)N(c3ccccc3OC)C2=O)cc1 | -4 | 4
C=CCOc1ccc(C(Nc2ccccn2)c2ccc3ccc(C)nc3c2O)cc1 (stereo unspecified) | -5 | 67*
C=CCOc1ccccc1CNc1cc(OC)ccc1OC | 12 | 67*
O=C(CN1C(=O)C(c2ccccc2)=NC12CCCCCC2)Nc1ccccc1 | 1 | 45
O=C(Nc1c2c(nn1-c1cccc(Cl)c1)CSC2)c1cccc(Cl)c1 | -6 | -1
O=C(c1cc2ccccc2[nH]1)N1CCC2(CC1)NC(=O)N(Cc1ccc(F)cc1)C2=O | -3 | 70*
COc1ccc(N=C2NC(=O)CC(C(=O)Nc3cc(C(F)(F)F)ccc3Cl)S2)cc1 (stereo unspecified) | -11 | 78*
COc1cccc(C2CC(c3ccc(Br)cc3)Nc3ncnn32)c1OC (stereo unspecified) | -8 | 51*
COc1cc(C(CC(=O)N2CCOCC2)c2c(OC)cc(OC)c3c(-c4ccccc4)cc(=O)oc23)cc(OC)c1OC (stereo unspecified) | -6 | 47
COc1ccccc1C1C2=C(CCCC2=O)Nc2nc(-c3cccc(C)c3)nn21 (stereo unspecified) | -2 | 6
Fc1ccc(CN2COc3cc4c(cc3C2)OCO4)cc1 | -10 | 14
Cc1nnc(-c2ccccn2)[nH]c1=O | -137 | .
COc1ccc(C2C3=C(CC(C)(C)CC3=O)N=C3c4ccccc4C(=O)C32)cc1OC (stereo unspecified) | 3 | 64*
CC1CCN(C(=O)c2cc3n(n2)C(C(F)(F)F)CC(c2ccccc2)N3)C2CCCCC12 (stereo unspecified) | -11 | 58*
CC(C)c1ccc(S(=O)(=O)N2CCN(C)c3ccccc32)cc1 | 2 | 41
CCn1c(C2CCN(S(=O)(=O)c3ccc(C)c(C)c3)C2)nc2cccnc21 (stereo unspecified) | -1 | -2
CC(C)(C)N=C1Nc2ccccc2NC12CCCN(C(=O)c1ccoc1)C2 (stereo unspecified) | 1 | 28
Cn1ccnc1C(O)c1cc(C(C)(C)C)c(O)c(C(C)(C)C)c1 (stereo unspecified) | -7 | 18
Cc1ccc(S(=O)(=O)N2CCC(=O)N([C@H](COCc3ccc(C(F)(F)F)cc3)Cc3ccccc3)CC2)cc1 | 1 | 19
O=C(c1ccc2nc[nH]c2c1)N1CCc2c(nc(-c3ccc(F)cc3)[nH]c2=O)C1 | -7 | 7
Cc1sc2ccn(CC(C)C)c(=O)c2c1C(=O)N1CCCCCC1 | 2 | 15
COc1ccc(Oc2cncnc2-c2ccc(OCc3ccccc3)cc2O)cc1 | 4 | 0
COc1cc(/C=C2\C(=O)NC(=O)N(c3ccc(C)cc3)C2=O)cc([N+](=O)[O-])c1O | 5 | 3
Cc1[nH]c2ccccc2c1CCNC(=O)/C(=C/c1ccc2c(c1)OCO2)NC(=O)c1ccccc1 | -8 | 75*
SMILES | Pf apPOL block | mHTT CaM bind
CC(=O)N1CCc2sc(C(=O)NCCCN3CCOCC3)cc2C1 | -5 | -1
O=C(Nc1ccccc1C(F)(F)F)N1CCc2nc(-c3ccccc3)ncc2C1 | -6 | -11
COc1ccc(N2CCN(C(=O)c3ccnc(-c4cccs4)c3)CC2)cc1 | -2 | 50*
Cc1ccc(-n2cc(-c3ccc(Br)cc3)[nH]c2=O)cc1Cl | -9 | 46
CC(C)N1CCC2(CC1)N=C(c1ccccc1O)CC(c1ccccc1)N2 (stereo unspecified) | -2 | 15
O=C(CSC1=NC(=O)C(c2ccccc2)C(=O)N1)Nc1ncc([N+](=O)[O-])s1 (stereo unspecified) | -9 | -2
CCC(=O)N1CCc2cc(N3CC(C(=O)NCc4ccc(C)cc4)CC3=O)ccc21 (stereo unspecified) | -2 | 7
Cc1ccc(-c2ccc(N)cc2)o1 | -1 | 55*
O=S1(=O)CCC(NS(=O)(=O)c2cccc3nonc23)C1 (stereo unspecified) | -7 | .
COC(=O)C(C)Oc1ccc2c(c1)OC(=Cc1cccc(C)c1)C2=O (stereo unspecified) | -2 | 8
Cc1cc(C)c2oc(=O)n(C3CCN(C(=O)COc4ccccc4)CC3)c2c1 | -3 | 73*
O=C(O)c1c2c(nc3ccccc13)/C(=C/c1ccc([N+](=O)[O-])cc1)CC2 | 1 | 9
COc1cc(/C=C2\C(=O)NN(c3ccc(Br)cc3)C2=O)cc(Cl)c1OC(C)C | 6 | 36
O=C(Nc1cccc(Cl)c1)N1CCC2(CC1)Nc1cc(F)ccc1-n1cccc12 | 1 | 94*
CCc1cc(-c2onc(C)c2-c2ccc(OC)cc2)c(O)cc1OC | -3 | 20
